Compound activity from PubChem.
This is one part of a sample in which hits are shown more often than they occur.
Glyco luc inh = N-linked glycosylation inhibition | D54 ERlucT glycosylation luciferase reporter, 24 h; percent of 100 nM tunicamycin response | reporter increase, % at 12.5 µM | hit rate 0.23% among 360,000 | AID 588692;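 active = mean luciferase reporter signal, scaled so untreated is 0 and the glycosylation-blocking control 100, at or above a set limit in every replicate; inconclusive = mean reaches the limit but not every replicate does; inactive = mean below the limit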;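 note: luciferase carries N-glycosylation sites so blocking glycosylation raises the light; 0% = median of neutral control wells and 100% = median of 100 nM tunicamycin wells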
Rtt109 HAT inh = blocks Candida albicans Rtt109/Vps75 acetyltransferase activity | Q5AAJ8 | purified Rtt109/Vps75, ThioGlo CoA-SH fluorescence, 4 h | inhibition, % at 34.9 µM | hit rate 0.16% among 330,000 | AID 540336;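 active = inhibition of at least 50% in every replicate; inconclusive = best replicate reaches 50% inhibition but some replicates fall short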
Target sequence (Q5AAJ8 whole entry, looked up): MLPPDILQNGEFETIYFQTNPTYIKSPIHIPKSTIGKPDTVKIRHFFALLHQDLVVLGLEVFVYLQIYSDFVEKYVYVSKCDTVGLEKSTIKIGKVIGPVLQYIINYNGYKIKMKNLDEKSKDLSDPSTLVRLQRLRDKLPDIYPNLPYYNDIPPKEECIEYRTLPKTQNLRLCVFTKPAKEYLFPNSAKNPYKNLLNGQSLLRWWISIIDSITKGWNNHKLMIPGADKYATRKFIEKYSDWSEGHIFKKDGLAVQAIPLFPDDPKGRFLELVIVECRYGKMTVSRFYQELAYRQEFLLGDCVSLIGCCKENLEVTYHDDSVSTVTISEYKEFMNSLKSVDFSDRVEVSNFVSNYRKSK
PglD DTNB = blocks C. jejuni PglD acetyltransferase activity; purified PglD enzyme, DTNB colorimetric CoA detection; inhibition, % at 12.5 µM; hit rate 0.098% among 360,000; AID 602405; in the data active = inhibition above about 16%, passing the limit was not always enough; inconclusive = no clear call, values can overlap the other calls
DENV2 CPE = inhibitors of DENV2 cytopathic effect. DENV2-infected cells, cytopathic effect rescue, plate reader. CPE inhibition, % at 9.99 µM. hit rate 1.7% among 350,000; in the data active = CPE inhibition above about 20%, passing the limit was not always enough; inconclusive = no clear call, values can overlap the other calls; tested in BHK-21 cells;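 note: 0% = median of neutral control wells and 100% = median of positive control wells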
Starred values were filed as active, the others as inactive; ? = inconclusive; . = not tested or not shown; ! = not active in a repeat.

SMILES	Glyco luc inh	Rtt109 HAT inh	PglD DTNB	DENV2 CPE
CO[C@H]1CN(C)C(=O)c2cc(NS(C)(=O)=O)ccc2OC[C@@H](C)N(C(=O)C2CCOCC2)C[C@H]1C	.	.	1	1
C[C@@H]1CN([C@H](C)CO)C(=O)c2ccccc2-c2ccccc2CO[C@H]1CN(C)S(=O)(=O)c1cccs1	.	.	1	-4
C[C@@H]1CCCCO[C@@H](CN(C)C(=O)Nc2ccc(F)cc2)[C@@H](C)CN([C@@H](C)CO)C(=O)c2cc(NC(=O)Nc3ccc(F)cc3)ccc2O1	.	.	-4	-17
CN1C(=O)c2cc(NC(=O)C3CCCCC3)ccc2OC[C@H]2O[C@@H](CC(=O)NCCc3ccncc3)CC[C@@H]21	.	.	-1	-7
CN(C)CC#Cc1ccc([C@H]2[C@H](CO)N3CCCCN(C(=O)Nc4cc(F)ccc4F)C[C@@H]23)cc1	.	.	-1	32*
O=C(Nc1ccccc1)c1ccccc1CSc1ccccc1	-3	-19	-2	44*
CCCC[n+]1ccn(-c2nc3ccccc3nc2[N-]S(=O)(=O)c2ccc(C)cc2)c1	-4	1	-5	-6
c1ccc(Cn2nnnc2C(c2ccccn2)N2CCOCC2)cc1 (centres undefined)	2	63*	-6	.
COc1ccc2c3c(n(C)c2c1)[C@@H](CO)N(C(=O)CN(C)C)CC31CN(S(C)(=O)=O)C1	.	.	.	4
CN(C)c1ccc(-n2cccc2/C=C/[N+](=O)[O-])cc1	64*	-3	-6	?
COc1ccc2c3c(n(C)c2c1)[C@@H](CO)N(Cc1cc(F)ccc1F)CC31CN(C(=O)C2CC2)C1	.	.	.	38*
Cc1cccc(N2C(=O)C(Cl)=C(N3CCOCC3)C2=O)c1	1	113*	5	5
CC1(C(=O)NCc2ccccc2)Cc2c(-c3cccc(C(N)=O)c3)ccnc2O1 (centres undefined)	?	.	4	-6
Cc1cc2ccccn2c1C(=O)c1ccc(F)cc1	1	-5	-6	0
C[C@@H]1CN([C@H](C)CO)C(=O)c2cccc(NC(=O)c3ccncc3)c2O[C@@H]1CN(C)C(=O)Nc1ccccc1	.	.	5	54*
C[C@H](CO)N1C[C@H](C)[C@@H](CN(C)Cc2ccc3c(c2)OCO3)Oc2ccc(N(C)C)cc2C1=O	.	.	-2	23*
C[C@H]1CCCCO[C@H](CN(C)C(=O)Nc2ccc3c(c2)OCO3)[C@@H](C)CN([C@@H](C)CO)C(=O)c2cc(NC(=O)NC3CCCCC3)ccc2O1	.	.	0	85*
Cc1ccc(Cn2cc(CN3CC(N(C)C)CS3(=O)=O)nn2)cc1 (centres undefined)	.	.	.	23*
C[C@H](CO)N1C[C@H](C)[C@@H](CN(C)C(=O)NC2CCCCC2)Oc2c(NC(=O)Nc3ccc(C(F)(F)F)cc3)cccc2C1=O	-5	-2	-3	29*!
CC1(C)OC(=O)C2=C(C[C@@H](C3CCCCC3)O[C@H]2c2ccc(F)cc2)O1	-3	.	3	55*
COc1ccc2c(c1)[C@@H]1[C@H](CO2)[C@H](c2ccccc2)[C@]2(C)C(=O)Nc3ccc(C)cc3C(=O)N12	34*	7	-1	.
Cc1ccc(S(=O)(=O)Nc2ccc3c(c2)C(=O)N([C@@H](C)CO)C[C@@H](C)[C@H](CN(C)S(=O)(=O)c2cn(C)cn2)OCCCC[C@@H](C)O3)cc1	.	.	-2	21*
C[C@@H]1CCCCO[C@@H](CN(C)C(=O)Nc2cccc3ccccc23)[C@H](C)CN([C@H](C)CO)C(=O)c2cc(NC(=O)Cc3ccccc3)ccc2O1	.	.	1	20
O=C1NC[C@H](CCCCN2CCN(CCC3CCCCC3)C(=O)C2=O)N(CCC2CCCCC2)C1=O	.	.	.	7
COc1cc(S(=O)(=O)NCc2ccncc2)c(OC)cc1C	0	-7	-2	-6
SMILES	Glyco luc inh	Rtt109 HAT inh	PglD DTNB	DENV2 CPE
C[C@@H](NC(=O)[C@@H]1N[C@@H]2c3ccc(-c4cccnc4)c(=O)n3C[C@@H]2[C@H]1CO)c1ccccc1	.	.	2	2
CC1CCCCC12NC(=O)N(CC(=O)NCc1cccs1)C2=O (centres undefined)	-2	.	-3	29*
N#C[C@@H]1[C@H](c2ccc(-c3ccccc3F)cc2)[C@@H](CO)N1C(=O)C1CC1	.	.	-2	37*
COc1ccc(-c2oc3ccccc3c2C#Cc2cncn2C)cc1	14	-9	-4	70*
C[C@H]1CN([C@@H](C)CO)C(=O)c2cccc(NS(=O)(=O)c3ccc(F)cc3)c2O[C@@H]1CN(C)Cc1ccc(Cl)c(Cl)c1	.	.	0	23*
COc1cccc(NC(=O)CN(C)C(=O)CCCc2nc3ccccc3s2)c1	2	-7	6	25*
CC(C)(C)CNC(=O)c1cccc2c1C(=O)c1ccc(N3CCCC3)cc1S2(=O)=O	0	6	-4	29*
CCCNC(=O)N1[C@H](CO)[C@H](c2ccccc2)[C@@H]1CNC(=O)C1CCCC1	.	.	.	22*
O=C(C[C@H]1C[C@H]2c3cc(NC(=O)Nc4ccc(F)cc4)ccc3O[C@H]2[C@@H](CO)O1)NC1CCCCC1	.	.	7	8
CO[C@@H]1CN(C)C(=O)c2cc(NC(=O)c3cc(C)on3)ccc2OC[C@H](C)N(C(=O)C2CC2)C[C@H]1C	.	.	-2	21*
CN(C)CCN1CCN(C(c2ccnc3ccccc23)c2nnnn2-c2ccc3c(c2)OCCO3)CC1 (centres undefined)	.	.	.	22*
O=C(Nc1cc(S(=O)(=O)N2CCOCC2)ccc1N1CCCC1)c1ccc(Cl)cc1	11	4	4	-8
COc1ccc(CCCNC(=O)C2(C)Cc3c(-c4ccc(C(N)=O)cc4)ccnc3O2)cc1 (centres undefined)	1	.	4	-7
COc1cc(OC)cc(-c2c(C#Cc3ccsc3)c3cc(-c4ccc(OC)c(F)c4)ccc3n2C)c1	3	-1	7	5
CCCc1c(C(=O)Nc2ccc(F)cc2F)cnn1-c1ccccc1	-3	4	.	-2
